RORgamma inh = inhibitors of mouse ROR gamma transcriptional activity | P51450 | Potency, µM (top dose mostly 53.6 µM), for inactives: at the top dose activity change, negative = inhibition, usual class: inhibitors | 5.4% of 310,000 active | AID 2551 | Drosophila S2 Gal4-RORgamma UAS-luciferase reporter, 20 h; also: potency is read from the fitted curve at half-maximal effect; % is scaled to controls: 0 for no effect and ±100 for the full control effect; nearly all actives have a fitted effect of over 60% in size
Target sequence (P51450 whole entry, looked up, the tested form may be a part): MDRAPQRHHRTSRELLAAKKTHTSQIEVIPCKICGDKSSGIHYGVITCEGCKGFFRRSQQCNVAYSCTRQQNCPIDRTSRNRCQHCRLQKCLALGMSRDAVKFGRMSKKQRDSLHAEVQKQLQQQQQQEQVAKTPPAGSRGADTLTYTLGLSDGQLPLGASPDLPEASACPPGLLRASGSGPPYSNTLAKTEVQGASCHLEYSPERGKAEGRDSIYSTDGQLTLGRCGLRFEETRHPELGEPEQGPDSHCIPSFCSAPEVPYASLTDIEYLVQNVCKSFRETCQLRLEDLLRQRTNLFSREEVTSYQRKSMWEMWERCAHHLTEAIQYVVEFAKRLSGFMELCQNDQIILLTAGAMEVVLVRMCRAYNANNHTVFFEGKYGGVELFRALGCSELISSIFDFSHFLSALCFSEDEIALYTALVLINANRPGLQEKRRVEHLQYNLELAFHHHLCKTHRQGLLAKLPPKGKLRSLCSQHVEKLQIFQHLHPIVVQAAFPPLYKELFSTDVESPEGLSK
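Schneider cells (Drosophila), stable Gal4 DBD–ROR gamma + UAS-luc; 1 hr cmpd preincubation; Cu2+ induction 700 uM final; 20 hr ambient; luminescence.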
Giardia killer = Giardia lamblia killing; Giardia lamblia trophozoite viability; activity change, % at 7.66 µM, hits read low; 0.15% of 340,000 active; AID 540267; in the data active = activity change below about -80%; inconclusive = between about -30% and that limit;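 also: parasites exposed to compound for two days anaerobically before the ATP read; % is scaled to controls: 0 for no effect and ±100 for the full control effect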
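Trophozoite viability was measured as ATP-dependent luminescence, read 15-30 min after reagent addition. Before that, parasites at 100 cells/well were exposed to compounds for 48 h, anaerobically, at 37 deg C.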
ELG1 repair inh = inhibitors of ELG1-dependent DNA repair in HEK293T cells; HEK293T ELG1-luciferase reporter, luminescence, 16 h; DNA damage induced by 5-fluorouridine; 2.3% of 330,000 active; Potency, µM (series often up to 46.1 µM), without a hit: top-dose activity change, negative = inhibition, actives largely listed as inhibitors; also: potency is read from the fitted curve at half-maximal effect; % is scaled to controls: 0 for no effect and ±100 for the full control effect; nearly all actives have a fitted effect of over 55% in size
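DMSO vehicle served as the neutral condition. Each well held 2,000 cells given 5-fluorouridine plus compound; after 16 hr at 37 °C/5% CO2, ONE-Glo was added and luciferase measured 30 min later.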
VP16 counter = counter-screen for ROR gamma inhibitors: Gal4-VP16 reporter | Potency, µM (highest dose often 53.6 µM), for the others: at the highest dose activity, negative = inhibition, actives largely listed as inhibitors | 3.5% of 310,000 active | Drosophila S2 Gal4-VP16 UAS-luciferase, luminescence, 20 h;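 also: Gal4-VP16 expression switched on by copper sulfate through the metallothionein promoter; potency is read from the fitted curve at half-maximal effect; % is scaled to controls: 0 for no effect and ±100 for the full control effect; nearly all actives have a fitted effect of over 50% in size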
BRCA1 expr up = BRCA1 expression activation. MCF7-BRCA1-FFLuc reporter, luminescence, 48 h; response scale: scaled: vehicle 0%, 10 µM genistein 100%. Potency, µM (titrated, usually from 46.1 µM), without a hit: top-dose activation, most hits filed as activators. 1.1% of 380,000 active. AID 624202; also: potency is read from the fitted curve at half-maximal effect; nearly all actives have a fitted effect of over 80% in size
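MCF7-BRCA1-FFLuc, 2000 cells/well; 2 h attach, 37 °C/5% CO2; compound 48 h; luciferase substrate 15 min; luminescence end-point. Norm. to genistein 10 microM max activation and DMSO; concentration-response curves fitted.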
p53 reactivator = restores transcriptional activity of mutant p53 | AID 504706 | Potency, µM (titrated, usually from 92.2 µM), inactives show at the top dose activity change, positive = activation, usual class: activators | 0.063% of 320,000 active | H1299 p53-A138V BP100-luciferase reporter, luminescence, 24 h; also: potency is read from the fitted curve at half-maximal effect; % of control where 0% means no effect; nearly all actives have a fitted effect of over 45% in size
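H1299 (p53-null), stable ts p53-A138V + BP100-Luc; 1000 cells/well, Opti-MEM/10% FBS; cpd 4 pt, 1:5; 24 h, 37 deg C, 5% CO2; detection reagent 10 min RT; luminescence.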
An asterisk follows results filed as active; ? = inconclusive; · = no result shown; [ ] = dose if it differs, or a comment. A selection: hits, their analogues and other compounds. The true share with any hit is near 7.6%. Unless noted, calls follow the shape of the dose curve; as a rule, active = well fitted curve in the direction sought with a large enough effect; inconclusive = small, poorly fitted or top-dose-only effect, or another doubt; inactive = no such curve, though single readings can be large; an effect the other way counts as inactive or inconclusive.

SMILES | RORgamma inh | Giardia killer | ELG1 repair inh | VP16 counter | BRCA1 expr up | p53 reactivator
Cc1ccc(C)c(-c2nnc(NC(=O)c3ccc([N+](=O)[O-])o3)o2)c1 | · | -85* | ? | · | -84% | ?
O=C1CCCN1CCC(=O)N1CCCC(CO)(Cc2ccccc2)C1 (stereo not drawn) | ? | -10 | ? | -6% | 3% | 28µM*
COc1cccc(NC(=S)N2CCC(c3ccc(C)cc3)C2)c1 (stereo not drawn) | ? | 3 | ? | ? | 90% | ?
Cc1sc2ncnc(NCCN3CCOCC3)c2c1C | 34% | 16 | 18µM* | -12% | -51% | -2%
CS(=O)(=O)c1nc(-c2ccc(F)cc2)cc(C(F)(F)F)n1 | 2.5µM* | -14 | ? | 4.5µM* | -100% | -15%
CCn1cc(CN2CCCC(CO)(Cc3cccc(Cl)c3)C2)cn1 (stereo not drawn) | -13% | -11 | -9% | -1% | -13% | -3%
O=C(NC(=S)N1CCN(c2nc(-c3ccccc3)cs2)CC1)c1cccnc1 | 0.11µM* | -8 | 13% | 0.0079µM* | 10% | -16%
CCOC(=O)c1ccc(NC(=O)C2COc3ccccc3O2)cc1 (stereo not drawn) | -10%[1.91 µM] | -3 | 28% | 5% | 31% | ·
O=c1c2cc(N3CCOCC3)ccc2[nH]c(=S)n1CCCN1CCCCCC1 | -25% | 1 | ? | 7% | 1%[1.84 µM] | -9%
O=C(N/N=C/c1ccc([N+](=O)[O-])o1)C1CCCC1 | -38% | -93* | ? | -28% | -51% | 11%
Cc1ccc(NC(=S)NCCSc2ccc(Cl)cc2)cc1 | 0.79µM* | 3 | -22% | 0.89µM* | -13% | -2%
CCC(=O)Nc1nc2ccccc2n1Cc1ccccc1Cl | 0.4µM* | -20 | ? | 2.8µM* | -40% | 2%
COc1cccc(NC(=O)CN(C)C(=O)CNC(=O)c2ccc3ccccc3c2)c1 | · | -3 | ? | · | 48% | 9%
O=C(c1ccc(F)cc1)N(Cc1cccs1)C1CCS(=O)(=O)C1 (stereo not drawn) | -1% | 4 | ? | -3% | -7% | 3%
NC(=S)N/N=C/c1c(O)c(Br)cc2oc3c(c12)CCCC3 | 7.9µM* | -14 | 21µM* | ? | -48% | 0%
Cc1ccc(C(=O)Nc2nnc(C)s2)o1 | 32% | -7 | ? | 15% | 50% | 4%
O=C(O)CC12CC3CC(C1)CC(n1ncc(N4CCC5(CC4)OCCO5)c(Cl)c1=O)(C3)C2 | -9% | 9 | 23µM* | -5% | -9% | -2%
CC(=O)N(c1ccc(Cl)cc1)C1SC(=O)N(c2ccc(C)cc2)C1=O (stereo not drawn) | · | 16 | · | · | 24% | ·
O=c1c2cccnc2[nH]c(=S)n1Cc1ccccc1 | 10µM* | -3 | 26% | 4µM* | 4% | -3%
CN1CCN(c2nc3c(c(=O)[nH]c(=O)n3C)n2Cc2ccc([N+](=O)[O-])cc2)CC1 | 14% | 11 | -6% | -7% | -20% | ·
Nc1ccc(C#Cc2ccc3c(=O)c4ccccc4oc3c2)cc1 | -16% | 5 | ? | -1% | 10µM* | 11%
CCOC(=O)c1ccc(N2C(=O)C(CC(=O)NC)N(CCc3ccc(OC)c(OC)c3)C2=S)cc1 (stereo not drawn) | ? | 1 | ? | ? | 6% | 15%
O=C(Cc1ccccc1Cl)Nc1nc2ccccc2[nH]1 | 7.1µM* | -13 | ? | ? | 0% | 16%
COc1ccc(NC(=O)Oc2ccccc2)cc1Cl | 0% | 15 | 4% | 5% | -9% | 20%
O=C(O)c1ccccc1CSC1=NCCS1 | ? | 30 | 6% | 5% | -8% | 4%
CCc1nc2ccccc2c(C(=O)OCc2nnc(-c3ccccc3)o2)c1C | 17% | -25 | 21µM* | -10% | -5% | -2%
Cc1ccc2c(Cl)c(C(=O)NC3CC3)sc2c1 | -10% | -9 | ? | -8% | 2.8µM* | 23%

Screening results from PubChem BioAssay.
